Test [1] can be described thus: Quantitative High-Throughput drug screen in 47 multiple myeloma cell lines against the NCATS MIPE library collection: EJM_DSMZ cell viability assay (AID 1918926; also: nearly all actives have a fitted effect of over 30% in size). Put shortly: (§1)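 Myeloma cells (500 per well) were exposed to MIPE 4.0 compounds by pin transfer and incubated 48 hours at 37C, 5% CO2. Viability was read as ATP by CellTiter-Glo luminescence, normalised to DMSO (100%) and media-only (0%) wells.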

Test [2] is described as follows: Quantitative High-Throughput drug screen in 47 multiple myeloma cell lines against the NCATS MIPE library collection: AMO1_DSMZ cell viability assay (AID 1918927; also: nearly all actives have a fitted effect of over 30% in size). Put shortly: as §1
Test [3] in a line: Quantitative High-Throughput drug screen in 47 multiple myeloma cell lines against the NCATS MIPE library collection: ARP1_JJKsccF8 cell viability assay (AID 1918928; also: nearly all actives have a fitted effect of over 40% in size). Summed up:
(§2)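 ATP readout (CellTiter-Glo), 48 h drug incubation, 37 °C/5% CO2, 500 cells per well; normalisation to DMSO (100%) and media-only (0%) controls.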

Test [4] is described as follows: Quantitative High-Throughput drug screen in 47 multiple myeloma cell lines against the NCATS MIPE library collection: ARD_JJKsccE7 cell viability assay (AID 1918929). Summed up: as §1
A short description of test [5]: Quantitative High-Throughput drug screen in 47 multiple myeloma cell lines against the NCATS MIPE library collection: Karpas620_DSMZ cell viability assay (AID 1918959). Also: nearly all actives have a fitted effect of over 30% in size. Put shortly: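 Inhibition of cell viability is measured here. Each line was plated at 500 cells per well, treated with MIPE 4.0 drugs, kept 48 hours at 37C, then assayed for ATP content by CellTiter-Glo luminescence.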

A short description of test [6]: Quantitative High-Throughput drug screen in 47 multiple myeloma cell lines against the NCATS MIPE library collection: KMM1_JCRB cell viability assay (AID 1918960). Also: nearly all actives have a fitted effect of over 30% in size. Put shortly: as §2
A short description of test [7]: Quantitative High-Throughput drug screen in 47 multiple myeloma cell lines against the NCATS MIPE library collection: Delta47_JCRB cell viability assay (AID 1918925; also: nearly all actives have a fitted effect of over 45% in size). Put shortly:
as §1

A short description of test [8]: Quantitative High-Throughput drug screen in 47 multiple myeloma cell lines against the NCATS MIPE library collection: Karpas417_ECACC cell viability assay (AID 1918961). The following applies: Karpas417 myeloma viability, CellTiter-Glo ATP luminescence, 48 h; viability (% of DMSO): at 45.8 µM (top of the series). Put shortly: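 qHTS of the MIPE 4.0 collection: 500 myeloma cells/well, 48 h drug exposure at 37C in 5% CO2, then CellTiter-Glo for 5 min at room temperature before luminescence reading.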
On the technique in general: ATP-based viability assays read luminescence as a measure of living cells.

Results filed as inconclusive are left out. The source made the active and inactive calls. Calls follow the shape of the dose curve; as a rule, active = well fitted cell-killing curve with a large enough effect; inconclusive = small, poorly fitted or top-dose-only effect, or effect the other way; inactive = no such curve, though single readings can be large or run the other way.
Potency is read from the fitted curve at half-maximal effect.

For `CC(C)(CO)[C@@H](O)C(=O)NCCC(=O)O`, the Potency entry in test [1], in test [2], in test [4], in test [5] and in test [6] was “inactive” in each case. In addition, in test [3], the Potency was 1.66 µM (active).
Take `Cc1ccc(S(=O)(=O)OCC(=O)Nc2ccc(C(=O)O)c(O)c2)cc1`: the Potency in test [7] was 16.6 µM (active). For the same compound, the Potency result in test [2], in test [3], in test [4], in test [5] and in test [6] was “inactive” in each case.
As to `O=S(=O)(NCCNCC=Cc1ccc(Br)cc1)c1cccc2cnccc12`, the Potency is 14.8 µM (active) in test [7]; 16.6 µM (active) in test [2]; 16.6 µM (active) in test [3]; 10.5 µM (active) in test [4]; 20.9 µM (active) in test [5]; 14.8 µM (active) in test [6]. Further, the Potency in test [8] is 1.32 µM (active).
`COc1ccc(CCN(C)CCCOc2ccc(S(=O)(=O)c3[nH]c4ccccc4c3C(C)C)cc2)cc1OC`: the Potency in test [7] was 20.9 µM (active). The Potency entry in test [2], in test [3], in test [4], in test [5] and in test [6] was “inactive” each time.
As for `O=C(Nc1cccc2c(=O)cc(-c3nn[nH]n3)oc12)c1ccc(OCCCCc2ccccc2)cc1`, the Potency entry in test [1] was “inactive”.
Turning to `CC(=O)OCC(=O)[C@@]1(O)CC[C@H]2[C@@H]3CCC4=CC(=O)C=C[C@]4(C)[C@@H]3[C@@H](O)C[C@@]21C`, the Potency entry in test [7], in test [1], in test [6] and in test [8] was “inactive” each time.
Regarding `C[C@H]1COC2=C1C(=O)C(=O)c1c2ccc2c1CCCC2(C)C`, the Potency in test [7] is 14.8 µM (active); in test [3] it was 16.6 µM (active). Further, the Potency result in test [4] and in test [6] was “inactive” throughout.
Turning to `CCOc1ccccc1N=Nc1c(C)[nH]n(-c2nc(-c3ccccc3)cs2)c1=O`, the Potency entry in test [7], in test [2], in test [3] and in test [6] was “inactive” throughout.
Take `CCCCCCCCCCCCCC(=O)N[C@H](CO)[C@H](O)c1ccc([N+](=O)[O-])cc1`: the Potency is 18.7 µM (active) in test [7]; 10.5 µM (active) in test [2]; 20.9 µM (active) in test [4]; 16.6 µM (active) in test [5]; 20.9 µM (active) in test [6].
In the case of `O=C(c1ccc(C=Cc2n[nH]c3ccccc23)cc1)N1CCNCC1`, the Potency is 3.32 µM (active) in test [7]; 20.9 µM (active) in test [1]; 13.2 µM (active) in test [3]; 1.32 µM (active) in test [4]; 5.26 µM (active) in test [6].
As to `Clc1ccc(COC(Cn2ccnc2)c2ccc(Cl)cc2Cl)c(Cl)c1` (stereo not given), the Potency is 20.9 µM (active) in test [1]; 23.5 µM (active) in test [2]; 18.7 µM (active) in test [3]; 23.5 µM (active) in test [4]; 20.9 µM (active) in test [5]; 18.7 µM (active) in test [6].
As to `CN1CCC[C@H]1CCO[C@](C)(c1ccccc1)c1ccc(Cl)cc1`, in test [7], the Potency is 13.2 µM (active). Moreover, the Potency entry in test [3], in test [4] and in test [6] was “inactive” throughout.
Consider `Cc1nn(Cc2ccccc2Cl)c(C)c1CN(C)CC(O)COc1ccc(Cl)cc1` (stereo not given), for which the Potency in test [7] is 18.7 µM (active); in test [6] it was 5.9 µM (active). For the same compound, in test [2], the Potency entry is “inactive”.
With `CN1[C@H]2CC[C@H]1CC(OC(=O)c1c[nH]c3ccccc13)C2` (stereo not given in full), the Potency in test [7] is 4.18 µM (active). For the same compound, the Potency result in test [1], in test [2] and in test [6] was “inactive” in each case.
In the case of `O=C(C=Cc1ccc(O)cc1)c1ccc(O)cc1O`, the results for the Potency in test [7], in test [2] and in test [6] were 13.2 µM (active), 10.5 µM (active) and 16.6 µM (active), respectively.
On to `CCOC(=O)c1c(CSc2ccccc2)n(C)c2cc(Br)c(O)c(CN(C)C)c12`, for which, in test [2], the Potency was 26.4 µM (active).
For `CC1=C[C@@H]2[C@@H]([C@@H](O)C[C@@]3(C)[C@H]2C[C@@H](C)[C@]3(O)C(=O)CO)[C@@]2(C)Cc3cnn(-c4ccccc4)c3C=C12`, the Potency in test [2] is 5.26 µM (active); in test [4], 0.0059 µM (active); in test [6], 0.0105 µM (active).
Turning to `CCCCC(C=O)NC(=O)C(CC(C)C)NC(=O)OCc1ccccc1` (stereo not given), the Potency entry in test [2], in test [4], in test [5] and in test [6] was “inactive” each time.
For the compound `CC[C@@H]([C@H](C)O)n1ncn(-c2ccc(N3CCN(c4ccc(OCC5CO[C@@](Cn6cncn6)(c6ccc(F)cc6F)C5)cc4)CC3)cc2)c1=O` (stereo not given in full), the figures for the Potency in test [2], in test [5] and in test [6] were 7.43 µM (active), 5.9 µM (active) and 5.9 µM (active), respectively.
Consider `Nc1ncnc2c1ncn2[C@@H]1O[C@H](CO)[C@@H](O)[C@@H]1O`, for which the Potency entry in test [1] is “inactive”. The Potency in test [2] was 1.87 µM (active); in test [3] it was 23.5 µM (active); in test [4] it was 2.64 µM (active); in test [6], 1.32 µM (active); in test [8], 0.118 µM (active).
`COc1ccc2ccc(=O)oc2c1CC=C(C)C`: the Potency in test [1] is 1.48 µM (active); in test [2], 13.2 µM (active); in test [3], 8.33 µM (active); in test [5] it was 16.6 µM (active).
Consider `CN(C)CC[C@H](CSc1ccccc1)Nc1ccc(S(=O)(=O)NC(=O)c2ccc(N3CCN(Cc4ccccc4-c4ccc(Cl)cc4)CC3)cc2)cc1[N+](=O)[O-]`, for which the Potency in test [1] is 5.9 µM (active); in test [3] it was 13.2 µM (active); in test [4], 8.33 µM (active); in test [5] it was 0.0662 µM (active); in test [6], 4.69 µM (active); in test [8] it was 0.0935 µM (active).

(Values after PubChem BioAssay (NCATS).)
